{"source": "PubChem BioAssay AID720704", "about": "(The Scripps Research Institute Molecular Screening Center, 2013)", "note": "About 660 (0.18%) of roughly 370,000 compounds were called active. The sample as a whole holds a higher share of actives than the screen did. A number with no mark means an inactive call. Rule as the data show it: active = inhibition above about 11%; inactive = the rest."}
{"molecular_target": "1-phosphatidylinositol 4,5-bisphosphate phosphodiesterase beta-3 (Homo sapiens) (UniProt Q01970)", "sequence (Q01970 whole entry, looked up)": "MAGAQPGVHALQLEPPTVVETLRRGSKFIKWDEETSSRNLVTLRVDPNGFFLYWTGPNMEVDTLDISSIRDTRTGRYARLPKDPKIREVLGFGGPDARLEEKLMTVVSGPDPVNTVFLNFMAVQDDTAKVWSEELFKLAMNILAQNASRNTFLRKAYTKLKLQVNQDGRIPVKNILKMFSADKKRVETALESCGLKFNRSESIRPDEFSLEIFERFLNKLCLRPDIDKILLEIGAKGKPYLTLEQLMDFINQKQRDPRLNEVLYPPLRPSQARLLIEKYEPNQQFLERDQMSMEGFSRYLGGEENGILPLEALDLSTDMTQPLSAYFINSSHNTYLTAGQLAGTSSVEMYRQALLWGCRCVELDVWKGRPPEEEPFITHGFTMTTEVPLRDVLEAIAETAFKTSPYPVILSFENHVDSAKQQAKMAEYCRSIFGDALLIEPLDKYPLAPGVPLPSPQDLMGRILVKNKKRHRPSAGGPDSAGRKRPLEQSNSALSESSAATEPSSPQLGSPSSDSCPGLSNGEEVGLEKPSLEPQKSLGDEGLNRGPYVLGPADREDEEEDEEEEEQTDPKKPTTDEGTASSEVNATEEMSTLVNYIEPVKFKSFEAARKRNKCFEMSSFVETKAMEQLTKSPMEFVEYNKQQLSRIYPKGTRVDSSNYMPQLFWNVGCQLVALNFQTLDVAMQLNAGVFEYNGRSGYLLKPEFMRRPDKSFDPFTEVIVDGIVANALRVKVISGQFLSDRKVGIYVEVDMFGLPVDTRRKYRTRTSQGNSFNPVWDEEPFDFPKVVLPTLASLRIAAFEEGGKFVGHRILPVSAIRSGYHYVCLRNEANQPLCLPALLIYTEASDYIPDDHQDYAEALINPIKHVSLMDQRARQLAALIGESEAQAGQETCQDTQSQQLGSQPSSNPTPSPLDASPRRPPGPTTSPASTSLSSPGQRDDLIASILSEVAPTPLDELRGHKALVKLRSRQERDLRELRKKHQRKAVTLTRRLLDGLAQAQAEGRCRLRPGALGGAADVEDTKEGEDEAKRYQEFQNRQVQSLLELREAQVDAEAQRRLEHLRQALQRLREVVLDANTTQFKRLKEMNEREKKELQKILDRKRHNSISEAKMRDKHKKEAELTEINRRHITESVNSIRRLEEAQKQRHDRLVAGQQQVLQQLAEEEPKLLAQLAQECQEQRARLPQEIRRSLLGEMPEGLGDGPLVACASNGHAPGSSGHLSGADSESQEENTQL", "assay": "human PLC-beta3 inhibitors, primary screen, biochemical, fluorescence (AID 720704);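 also: 0% = median of compound wells on plate and 100% = full blocker control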", "settings": "Purified PLC-beta3, fluorogenic substrate, at 12.2 µM, hits give high values"}
{"smiles": "CCCCn1c(O)c(C(CC)=NCc2ccco2)c(=O)[nH]c1=O", "inhibition": "7%"}
{"smiles": "CN(C)CCCN=Cc1c(O)n(Cc2ccco2)c(=O)[nH]c1=O", "inhibition": "-6.13%"}
{"smiles": "CCC(=NCc1ccco1)c1c(O)n(Cc2ccccc2)c(=O)[nH]c1=O", "inhibition": "11.8% (active)"}
{"smiles": "COC(=O)[C@@H]1C(OC(=O)c2ccccc2)CC2CCC1N2C", "note": "(stereo not given in full)", "inhibition": "-5.47%"}
{"smiles": "CCN1c2nc3c(C)cccn3c(=O)c2CC2(C(=O)N(C)C(=O)N(C)C2=O)C1C", "note": "(stereo not given)", "inhibition": "-9.87%"}
{"smiles": "c1ccc(CC2CCCCN2)cc1", "note": "(stereo not given)", "inhibition": "-1.27%"}
{"smiles": "CC(C)(C)[C@]1(O)C[C@@H]2OC(=O)C[C@@]23C(=O)O[C@@H]2OC(=O)[C@H](O)[C@]213", "inhibition": "11.8% (active)"}
{"smiles": "CN(C)/C=C(\\C=[N+](C)C)c1[nH]ncc1[N+](=O)[O-]", "inhibition": "3.86%"}
{"smiles": "Cc1cc(C)cc(NC(=S)NC2CC3CCCC(C2)N3Cc2cccs2)c1", "note": "(stereo not given)", "inhibition": "5.75%"}
{"smiles": "O=C(COC(=O)Cc1ccccc1)Nc1ccc(F)cc1", "inhibition": "3.13%"}
